Screening data as filed in PubChem BioAssay.
Only some compounds are listed: those with a hit (about 18% of all), similar ones and a draw of the others.
DT40 TDP1 no CPT = qHTS for Inhibitors of human tyrosyl-DNA phosphodiesterase 1 (TDP1): qHTS in cells in absence of CPT | DT40 Tdp1-/- hTDP1 cells, no CPT, ATP luminescence, 48 h | Potency, µM (doses to about 46.2 µM), without a hit: at the top dose activity change, negative = growth inhibition, usual class: inhibitors | 15% of 420,000 active | AID 686978, 2013; further: potency means the concentration at half of the fitted maximal effect; nearly all actives have a fitted effect of over 55% in size
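Growth kinetics read by CellTiter-Glo luminescence after ≥48 hr at 37 °C. Cells: DT40 Tdp1-/- stably carrying human TDP1, 400 per well, compound exposure in the absence of CPT (DMSO vehicle).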
Gal4-VP16 FLuc = Gal4-VP16 reporter inhibition counter-screen | Potency, µM (doses to about 53.6 µM), inactives show at the top dose activity, negative = inhibition, most hits filed as inhibitors | Drosophila S2 Gal4-VP16 UAS-luciferase, luminescence, 20 h | 3.5% of 310,000 active | AID 2546;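 further: Gal4-VP16 expression switched on by copper sulfate through the metallothionein promoter; potency means the concentration at half of the fitted maximal effect; nearly all actives have a fitted effect of over 50% in size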
TDP1 cell CPT = DT40-hTDP1 cell growth loss with CPT; chicken DT40 Tdp1-/-;hTDP1 cells + 20 nM CPT, ATP luminescence, 48 h; Potency, µM (top dose mostly 46.2 µM), without a hit: at the highest dose activity change, negative = growth inhibition, actives largely listed as inhibitors; 12% of 420,000 active; AID 686979; further: potency means the concentration at half of the fitted maximal effect; nearly all actives have a fitted effect of over 55% in size
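Chicken DT40 Tdp1-/- cells stably complemented with human TDP1 were seeded at 400 cells/well in medium containing 20 nM camptothecin, exposed to pin-transferred compounds, and grown at 37 °C for at least 48 hr. Viability was read as ATP luminescence.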
RORg inh = ROR gamma (mouse) transcription inhibition; P51450; 5.4% of 310,000 active; AID 2551; Potency, µM (series often up to 53.6 µM), for inactives: top-dose activity change, negative = inhibition, most hits filed as inhibitors; Drosophila S2 Gal4-RORgamma UAS-luciferase reporter, 20 h; further: potency means the concentration at half of the fitted maximal effect; nearly all actives have a fitted effect of over 60% in size
Target sequence (P51450 whole entry, looked up, the tested form may be a part): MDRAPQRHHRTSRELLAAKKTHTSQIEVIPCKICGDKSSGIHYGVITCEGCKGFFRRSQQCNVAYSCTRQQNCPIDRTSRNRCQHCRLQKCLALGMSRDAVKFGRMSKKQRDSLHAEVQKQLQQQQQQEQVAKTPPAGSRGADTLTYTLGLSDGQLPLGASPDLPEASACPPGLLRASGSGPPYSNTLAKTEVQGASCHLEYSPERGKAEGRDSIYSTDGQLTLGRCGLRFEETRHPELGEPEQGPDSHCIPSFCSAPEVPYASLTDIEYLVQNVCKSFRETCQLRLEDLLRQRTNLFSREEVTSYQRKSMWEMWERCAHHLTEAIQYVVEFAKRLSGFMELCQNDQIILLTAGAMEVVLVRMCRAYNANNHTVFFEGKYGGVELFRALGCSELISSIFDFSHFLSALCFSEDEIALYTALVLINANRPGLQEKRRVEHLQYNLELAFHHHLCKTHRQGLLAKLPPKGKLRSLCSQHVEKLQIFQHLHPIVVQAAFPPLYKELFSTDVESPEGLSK
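A Gal4/UAS one-hybrid system in insect cells: metallothionein-promoter Gal4–ROR gamma fusion plus Photinus luciferase reporter. Copper sulfate 700 uM final, 20 hr ambient incubation, luminescent detection after 10 min with reagent.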
IL-1B inflam inh = inflammasome signaling inhibition, IL-1 beta readout; THP-1 LPS/ATP IL-1B secretion, AlphaLISA, 16 h; stronger effect = lower value; AID 743279; 4.7% of 360,000 active; activity change, % at 57.5 µM; in the data active means activity change below about -50%; inconclusive means mostly about -30% to -49%
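Secreted IL-1B measured by AlphaLISA bead assay after 16 h compound exposure of THP-1 cells; compounds (final up to 57.5 uM) added 1 h before LPS (250 ng/mL) and ATP (1.25 mM) stimulation; lower signal means less secretion.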
LDHA inh = LDHA (human) enzyme inhibition | activity change, % (values are at about 110 or 230 µM) | 0.15% of 480,000 active | purified LDHA, NADH/diaphorase-resazurin fluorescence; stronger effect = lower value; in the data active means activity change below about -30%; inconclusive means mostly about -25% to -30%;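 further: plate controls were DMSO wells for no effect and wells without enzyme for full effect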
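LDH5 2 nM; NADH 0.06 mM, pyruvate 0.2 mM; 200 mM Tris pH 7.4, EDTA, Tween-20; 5 min RT. Detection: diaphorase 0.133 mg/mL + resazurin 37 µM, fluorescence ex540/em590 at 0 and 20 min; normalized to enzyme-free and DMSO wells.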
The depositor's hits bear a star; ! = repeats disagree; [ ] = dose if it differs, or a comment. Unless noted, the call rests on the fitted dose curve; in most records, active means well fitted curve in the direction sought with a large enough effect; inconclusive means small, poorly fitted or top-dose-only effect, or another doubt; inactive means no such curve, though single readings can be large; an effect the other way counts as inactive or inconclusive. Unless noted, on the % scale 0 is the no-effect control and ±100 the full control effect.

For Fc1ccc(CCNCc2ccc(Br)cc2)cc1 the results were DT40 TDP1 no CPT inconclusive, Gal4-VP16 FLuc -1%, TDP1 cell CPT inconclusive, RORg inh -6%, IL-1B inflam inh -68* and LDHA inh -2.
`Cc1ccccc1S(=O)(=O)N1C[C@H]2[C@H]3C(=O)N(C4CCCCC4)C(=O)[C@H]3CC(=O)[C@H]2[C@@H]1c1ccc(Cl)cc1` gave DT40 TDP1 no CPT inconclusive, TDP1 cell CPT inconclusive, IL-1B inflam inh inconclusive and LDHA inh -8.
`c1coc(CNCCc2c[nH]c3ccccc23)c1` gave DT40 TDP1 no CPT -23%, Gal4-VP16 FLuc 8%, TDP1 cell CPT 5%, RORg inh 20%, IL-1B inflam inh -14 and LDHA inh 0.
`CC(=O)[O][Hg][c]1ccccc1` gave DT40 TDP1 no CPT 0.16µM*, Gal4-VP16 FLuc 1%, TDP1 cell CPT 0.16µM* and RORg inh 1.1µM*.
For Cc1csc2nc(COC(=O)c3ccccc3NC(=O)c3ccc(F)cc3)cc(=O)n12 the results were DT40 TDP1 no CPT inconclusive, TDP1 cell CPT inconclusive and LDHA inh -5.
Cc1cccc(-n2c(/C=C/c3c[nH]c4ccccc34)nc3ccccc3c2=O)c1 was read as DT40 TDP1 no CPT 2.6µM*, TDP1 cell CPT 2.6µM* and LDHA inh 0.
For O=c1[nH]c(=S)[nH]c(O)c1/C=C1/C=c2ccccc2=N1 the results were DT40 TDP1 no CPT 8.2µM*, Gal4-VP16 FLuc 13µM*, TDP1 cell CPT 7.3µM*, RORg inh 13µM*, IL-1B inflam inh -99* and LDHA inh 0.
CC(Cl)C(=O)NC(C)(C)C (stereo unspecified) was read as LDHA inh -1.
For O=C(O)C(Cl)(Cl)Br the results were Gal4-VP16 FLuc -7% and RORg inh 4%.
Screening Cc1cccc(C(O)c2ncc(-c3ccccc3Cl)[nH]2)c1C (stereo unspecified) returned DT40 TDP1 no CPT inconclusive, TDP1 cell CPT inconclusive, IL-1B inflam inh -9 and LDHA inh -13.
`Cc1ccc(-n2c(C)nc3ccccc3c2=O)cc1C` gave DT40 TDP1 no CPT 15µM*, Gal4-VP16 FLuc 3%, TDP1 cell CPT inconclusive, RORg inh 22%, IL-1B inflam inh 28 and LDHA inh -14.
Screening COc1ccc2c(c1)CC[C@@H]1[C@@H]2CC[C@]2(C)[C@@H](NCCCCCCN3C(=O)C=CC3=O)CC[C@@H]12 returned DT40 TDP1 no CPT 22µM* and TDP1 cell CPT inconclusive.
Screening Cc1cccc(-n2c(-c3cccs3)nc3ccccc3c2=O)c1 returned DT40 TDP1 no CPT inconclusive, Gal4-VP16 FLuc -7%, TDP1 cell CPT 16µM*, RORg inh 30%, IL-1B inflam inh 24 and LDHA inh -5.
For O=C(NCC(c1cccs1)N1CCOCC1)c1cc([N+](=O)[O-])cc([N+](=O)[O-])c1 (stereo unspecified) the results were DT40 TDP1 no CPT inconclusive, Gal4-VP16 FLuc 5%, TDP1 cell CPT -29%, RORg inh -34%, IL-1B inflam inh -62* and LDHA inh 6.
`Cc1cccc(C)c1-n1nnnc1C(c1cccs1)N1CCC2(CC1)C(=O)NCN2c1ccccc1` (stereo unspecified) gave DT40 TDP1 no CPT 15µM*, TDP1 cell CPT 15µM*, IL-1B inflam inh -4 and LDHA inh -3.
`CCCN1CCO[C@@H]2c3cc(O)ccc3OC[C@@H]21` gave DT40 TDP1 no CPT -4%, Gal4-VP16 FLuc 8%, TDP1 cell CPT 6% and RORg inh 8%.
For Cc1ccc(C2SCC(=O)Nc3n[nH]c(C)c32)cc1 (stereo unspecified) the results were LDHA inh 6.
N#Cc1ccc(CN2CCCC3(CCN(C(=O)Oc4ccccc4)CC3)C2)cc1 was read as DT40 TDP1 no CPT -25%, Gal4-VP16 FLuc -8%, TDP1 cell CPT -15% and RORg inh -6%.
For O=c1c2ccccc2nc(/C=C/c2ccc(O)cc2)n1-c1ccc(O)cc1 the results were DT40 TDP1 no CPT inconclusive, Gal4-VP16 FLuc 1%, TDP1 cell CPT inconclusive, RORg inh -25%, IL-1B inflam inh -14 and LDHA inh -2.
CC(C)(OOC(C)(C)c1ccccc1)c1ccccc1 was read as Gal4-VP16 FLuc 4% and RORg inh 43%.
`COc1ccc(CNC(=O)C2CCN(c3nc(OC)nc(OC)n3)CC2)cc1` gave DT40 TDP1 no CPT 16µM*, Gal4-VP16 FLuc -7%, TDP1 cell CPT inconclusive, RORg inh 18%, IL-1B inflam inh 13 and LDHA inh -2.
Screening COC(=O)c1ccc(N=C(c2ccccc2)c2c(O)n(C)c(=O)n(C)c2=O)cc1 returned DT40 TDP1 no CPT 23µM*, Gal4-VP16 FLuc 0%, TDP1 cell CPT inconclusive, RORg inh 5%, IL-1B inflam inh -7 and LDHA inh 1.
`Cc1cc(N(CCCl)CCCl)ccc1C=NNC(=O)c1cccnc1` gave DT40 TDP1 no CPT inconclusive, TDP1 cell CPT 10µM*, IL-1B inflam inh 0 and LDHA inh 0.
`CCCCCc1cc(O)c2c(c1)OC(C)(C)c1ccc(C)cc1-2` gave DT40 TDP1 no CPT 9.4µM* and TDP1 cell CPT 17µM*.
For O=C1CN=C(c2ccccc2)c2c(sc3c2CCCC3)N1 the results were DT40 TDP1 no CPT inconclusive, Gal4-VP16 FLuc -6%, TDP1 cell CPT inconclusive, RORg inh -19%, IL-1B inflam inh 29 and LDHA inh -6.
For CCCCN1CC(=O)N2[C@H]3c4cc(C)ccc4OC[C@@H]3[C@H](c3ccccc3)[C@]2(C)C1=O the results were DT40 TDP1 no CPT inconclusive, TDP1 cell CPT inconclusive, IL-1B inflam inh -5 and LDHA inh 0.
